Screens as filed in PubChem.
ClpP mod – qHTS Assay for Activators of ClpP; ATP-dependent Clp protease proteolytic subunit (Bacillus subtilis (strain 168)), P80244; purified B. subtilis ClpP, FRET peptide cleavage, 20 min; Potency, µM (doses to about 57.5 µM), without a hit: at the highest dose activity change, negative = active; hit rate 1.9% among 340,000; AID 651965, 2013; active = well fitted falling curve with a large enough effect; inconclusive = small, poorly fitted or top-dose-only effect; inactive = no such curve, though single readings can be large or run the other way; note: potency is the fitted concentration of half-maximal effect; the source files actives as falling curves though it sought activators and does not explain the sign; nearly all actives have a fitted effect of over 65% in size
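FRET quenching reversal measured ClpP activation: 10 microg/mL B. subtilis ClpP at pH 8 with the FRET-FV decapeptide, read at 430 nm after 320 nm excitation. The 20-min minus 0-min signal was scaled between DMSO/no-enzyme wells and ADEP (5.8 microM final).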
uPA surface inh – cell surface uPA generation inhibition. cell surface uPA generation assay, qHTS. Potency, µM (highest dose often 38.3 µM), inactives show at the highest dose activity change, negative = inhibition, actives largely listed as inhibitors. hit rate 0.31% among 330,000. AID 540303; active = well fitted inhibition curve with a large enough effect; inconclusive = small, poorly fitted or top-dose-only effect; inactive = no such curve, though single readings can be large or run the other way; tested in mouse RAW 264.7 cells; note: potency is the fitted concentration of half-maximal effect; % is set by controls: 0 for no effect and ±100 for the full control effect; nearly all actives have a fitted effect of over 55% in size
Sfp inh – inhibitors of Bacillus subtilis Sfp phosphopantetheinyl transferase; Potency, µM, for the others: largest response in the series, negative = inhibition, actives largely listed as inhibitors; AID 1490; Q9F4F7; hit rate 3.5% among 310,000; Biochemical Sfp PPTase activity, qHTS;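 note: the enzyme is Sfp with the accession as filed and its product quenches rhodamine fluorescence; potency is the fitted concentration of half-maximal effect; 0% = enzyme reaction without inhibitor and -100% = no enzyme wells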
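Step 1, compound plus 15 nM Sfp-PPTase, 15 min, room temperature. Step 2, add rhodamine-CoA (5 uM) and BHQ-2-YbbR (12.5 uM). Step 3, read 525/598 nm fluorescence at 0 and 30 min.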
TCR act – activators of T cell receptors. primary human leukocytes, anti-CD3, IL-2 HTRF, 48 h. Potency, µM (top dose mostly 9.22 µM), for the others: at the top dose activation of IL-2 secretion, actives largely listed as activators. 330,000 tested, under 10 active; note: % of control where 0% means no effect
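Compounds are tested in HTS on primary human leukocytes co-incubated with a-CD3 beads for 48 hr. IL-2 output is measured by time-resolved FRET.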
Active calls of the source: *; ? = inconclusive; . = not tested or not shown; [ ] = dose if it differs, or a comment. Shown are actives, neighbours in structure and some others; about 4.2% of the full set was active somewhere. Unless noted, calls come from the whole dose curve; as a rule, active = well fitted curve in the direction sought with a large enough effect; inconclusive = small, poorly fitted or top-dose-only effect, or another doubt; inactive = no such curve, though single readings can be large; an effect the other way counts as inactive or inconclusive.

SMILES	ClpP mod	uPA surface inh	Sfp inh	TCR act
Cc1ccc(-c2nc3cnccn3c2Nc2ccc(C(C)C)cc2)o1	-9%	.	.	.
Cc1ccc(Sc2cncc3sc(C(N)=O)cc23)cc1	.	.	11%	.
COc1ccccc1NC(=O)CSc1nc2c(sc3ccccc32)c(=O)n1CCN(C)C	8%	-6%	40µM*	3%
COc1ccc(C(=O)Cn2c(Br)nc3c2c(=O)n(C)c(=O)n3C)cc1OC	-1%	2%	-24%	-12%
N#Cc1c(SCC(=O)Nc2nccs2)nc2c(c1-c1ccco1)CCCC2	-1%	0%	20µM*	-14%
Cc1ccc(OCC(=O)Nc2ccc([N+](=O)[O-])cc2)cc1	-1%	2%	8%	-5%[46.1 µM]
COc1cc(NC(=O)Cc2noc3ccccc23)cc(OC)c1OC	7%	.	.	.
COc1ccc2nc(/C=N/NC(=O)[C@H](CCSC)NC(=O)OC(C)(C)C)ccc2c1	8.9µM*	-4%	?	5%[46.1 µM]
CCCCN(CCC(=O)O)c1ccc(/C=C/c2ccnc3ccccc23)cc1	2%	.	.	.
CC(=O)NS(=O)(=O)c1ccc(NC(=S)NC(=O)c2ccco2)cc1	3%	5%	?	5%
Cc1nn2c(c1-c1ccccc1)NC1=C(C(=O)CCC1)C2c1ccccc1 (centres undefined)	8.9µM*	.	21%	.
O=C(O)CN(CC(=O)O)Cc1cc2c(-c3ccccc3C(=O)O)c3cc(CN(CC(=O)O)CC(=O)O)c(=O)cc-3oc2cc1O	.	.	56µM*	.
CN(C)c1ccc(/C=N/NC(=O)COc2ccccc2)cc1	.	-3%	3%	-1%
O=S(=O)(Nc1c(S(=O)(=O)c2ccccc2)c2nc3ccccc3nc2n1C1CCCCC1)c1ccccc1	?	-8%	-26%	-16%
O=C(O)C1Cc2[nH]cnc2C(c2cccc([N+](=O)[O-])c2)N1 (centres undefined)	1%	-12%	-15%	-6%
CCc1ccc2c(c1)C(C)=CC(C)(C)N2	32µM*	10%	-12%	8%
COc1ccc(-c2cc(C(F)(F)F)n3nc(C(=O)O)c(Cl)c3n2)cc1OC	1%	.	.	.
O=C(COc1ccccc1[N+](=O)[O-])N/N=C/C=C/c1ccco1	1%	1%	50µM*	4%
Cc1ccc2oc(-c3cccc(NC(=O)Cn4cnc5c(=O)n(C)c(=O)n(C)c54)c3)nc2c1	.	.	4%	.
Cc1ccccc1C(=O)Nc1ccc2c(C#N)c3nc4ccccc4nc3n2c1	-4%	-8%	56µM*	1%[46.1 µM]
O=C(O)c1cccc(N2C(=O)/C(=C/c3ccc(SCc4ccc(Cl)cc4)o3)SC2=S)c1	-8%	8%	40µM*	-3%
O=C1/C(=C/c2ccc(N3CCOCC3)o2)SC(=Nc2ccccc2)N1CCc1c[nH]c2ccccc12	1%	-9%	2.8µM*	-1%
CCOC(=O)c1c(=O)n(O)c2ccc(OC)cc2[n+]1[O-]	0%	1%	2%	-6%
CCn1cc(C(=O)NC(=S)Nc2ccccc2Br)cn1	1%	-10%	-7%	3%
Cc1nc2nc(COc3ccccc3)nn2c(C)c1Cl	14µM*	2%	7%	3%
SMILES	ClpP mod	uPA surface inh	Sfp inh	TCR act
COc1ccc(CCN2CC(O)=C(c3nc4ccccc4c(=O)[nH]3)C2=N)cc1OC	22µM*	.	-6%	3%
O=c1c(C(c2ccc(O)cc2)c2c(O)nc3n(c2=O)CCCS3)c(O)nc2n1CCCS2	1%	6%	25µM*	0%
C[C@@H]1[C@H](c2ccccc2)OCCS(=O)(=O)N1Cc1ccccc1Br	-5%	.	.	.
c1ccc(-c2csc(NC3=NCCCCC3)n2)cc1	.	-3%	0%	-3%[46.1 µM]
O=C(C[C@@H]1C=C[C@H](NC(=O)Cc2ccccn2)[C@@H](CO)O1)NCCc1ccccc1	-1%	.	.	.
CCOc1cc(CNc2ccc(O)cc2)cc(Br)c1OCc1ccccc1F	-2%	-8%	18µM*	-91%
Cc1ccccc1CNC(=O)CN1C(=O)CCCc2ccccc21	-6%	.	.	.
COc1ccc(-n2cc(-c3ccccc3)[nH]c2=S)cc1	14µM*	-3%	-26%	3%[46.1 µM]
C=CCOc1ccccc1CN1CCC(Oc2ccc(C(=O)N3CCCCC3)cc2)CC1	-1%	?	-2%	0%
Cn1c(NCCCO)nc2c1c(=O)n(Cc1cccc(F)c1)c(=O)n2C	-2%	.	.	.
Cc1cc(C)nc(N2CCC(C(=O)NCc3ccco3)CC2)n1	16µM*	.	10%	-6%
